HepG2 tox: HepG2 cytotoxicity, counter-screen for TGF-b inhibitors; HepG2 CAGA-GFP viability, ATP luminescence, 18 h; Potency, µM (titrated, usually from 46.1 µM), inactives show top-dose activity change, negative = cytotoxicity, actives largely listed as cytotoxic; hit rate 0.76% among 410,000; AID 588856; further: potency means the concentration at half of the fitted maximal effect
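HepG2 CAGA-GFP cells (1000/well, DMEM with 1% FBS) received compound, then TGF-beta at 500 pg/mL final, and were incubated 18 hours at 37 degrees C. Viability was read by CellTiter-Glo luminescence. Media-only wells were set as complete cell-killing and DMSO as no toxicity.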
TDP1 inh: inhibitors of human tyrosyl-DNA phosphodiesterase TDP1; Q9NUW8; Potency, µM (highest dose often 130 µM), without a hit: top-dose activity change, negative = inhibition, hits mostly inhibitors; AID 485290; recombinant TDP1, AlphaScreen DNA substrate cleavage; hit rate 0.28% among 350,000; further: potency means the concentration at half of the fitted maximal effect; on the % scale 0 is the no-effect control and ±100 the full control effect; nearly all actives have a fitted effect of over 40% in size
Target sequence (Q9NUW8 whole entry, looked up): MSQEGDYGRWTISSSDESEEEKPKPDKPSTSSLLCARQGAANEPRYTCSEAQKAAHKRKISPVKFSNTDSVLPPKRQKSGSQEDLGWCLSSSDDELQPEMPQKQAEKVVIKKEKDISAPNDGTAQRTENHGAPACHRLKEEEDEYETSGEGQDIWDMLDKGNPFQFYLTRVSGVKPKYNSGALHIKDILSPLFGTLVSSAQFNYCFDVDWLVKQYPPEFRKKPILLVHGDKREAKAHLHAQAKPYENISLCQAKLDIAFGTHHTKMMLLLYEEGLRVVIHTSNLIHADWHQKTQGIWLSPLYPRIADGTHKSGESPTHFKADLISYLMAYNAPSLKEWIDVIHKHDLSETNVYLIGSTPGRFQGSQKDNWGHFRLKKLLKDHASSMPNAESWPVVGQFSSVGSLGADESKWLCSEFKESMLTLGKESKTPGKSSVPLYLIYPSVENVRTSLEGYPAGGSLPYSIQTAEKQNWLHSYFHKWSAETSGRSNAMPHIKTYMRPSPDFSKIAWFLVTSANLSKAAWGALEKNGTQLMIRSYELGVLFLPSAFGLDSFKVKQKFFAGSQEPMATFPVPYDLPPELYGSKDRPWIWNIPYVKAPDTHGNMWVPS
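Recombinant human Tdp1 (E. coli-expressed, 1 nM final) preincubated with compounds 15 min at room temperature, then 5'-biotin/3'-phosphotyrosine-FITC DNA substrate (15 nM final) added for 5 min. AlphaScreen beads (10 ug/ml final) added 10 min; cleavage lowers signal.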
TGFb inhibitor: blocks TGF-b signaling. Potency, µM (doses to about 46.1 µM), without a hit: at the top dose activity, negative = inhibition, usual class: inhibitors. HepG2 CAGA-GFP TGF-b/SMAD3 reporter, GFP fluorescence, 18 h; TGF-beta stimulated, 500 pg/mL final. hit rate 1.2% among 410,000. AID 588855; further: potency means the concentration at half of the fitted maximal effect; on the % scale 0 is the no-effect control and ±100 the full control effect; nearly all actives have a fitted effect of over 65% in size
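GFP signal (ex488/em500-530) from TGF-beta-stimulated HEPG2 CAGA-GFP cells, 500 pg/mL final, 18 h at 37 degrees C in DMEM plus 1% FBS, normalized to unstimulated and DMSO-stimulated controls.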
TDP1 cell CPT: growth inhibition of DT40 Tdp1-/-;hTDP1 cells with camptothecin (screen for TDP1 inhibitors); chicken DT40 Tdp1-/-;hTDP1 cells + 20 nM CPT, ATP luminescence, 48 h; Potency, µM (highest dose often 46.2 µM), without a hit: at the highest dose activity change, negative = growth inhibition, usual class: inhibitors; hit rate 12% among 420,000; AID 686979; further: potency means the concentration at half of the fitted maximal effect; on the % scale 0 is the no-effect control and ±100 the full control effect; nearly all actives have a fitted effect of over 55% in size
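Chicken DT40 Tdp1-/- cells stably complemented with human TDP1 were seeded at 400 cells/well in medium containing 20 nM camptothecin, exposed to pin-transferred compounds, and grown at 37 °C for at least 48 hr. Viability was read as ATP luminescence.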
TDP1 cell noCPT: qHTS for Inhibitors of human tyrosyl-DNA phosphodiesterase 1 (TDP1): qHTS in cells in absence of CPT; hit rate 15% among 420,000; DT40 Tdp1-/- hTDP1 cells, no CPT, ATP luminescence, 48 h; Potency, µM (series often up to 46.2 µM), for inactives: at the top dose activity change, negative = growth inhibition, most hits filed as inhibitors; further: potency means the concentration at half of the fitted maximal effect; on the % scale 0 is the no-effect control and ±100 the full control effect; nearly all actives have a fitted effect of over 55% in size
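Growth kinetics read by CellTiter-Glo luminescence after ≥48 hr at 37 °C. Cells: DT40 Tdp1-/- stably carrying human TDP1, 400 per well, compound exposure in the absence of CPT (DMSO vehicle).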
IL-1B inflam inh: inhibitors of inflammasome signaling (IL-1 beta secretion). hit rate 4.7% among 360,000. activity change, % at 57.5 µM. THP-1 LPS/ATP IL-1B secretion, AlphaLISA, 16 h; active compounds read low; in the data active means activity change below about -50%; inconclusive means mostly about -30% to -49%; further: on the % scale 0 is the no-effect control and ±100 the full control effect
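Secreted IL-1B measured by AlphaLISA bead assay after 16 h compound exposure of THP-1 cells; compounds (final up to 57.5 uM) added 1 h before LPS (250 ng/mL) and ATP (1.25 mM) stimulation; lower signal means less secretion.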
Active calls of the source: *; ? = inconclusive; / = not tested or not shown; [ ] = another dose, or the depositor's remark. Most compounds without a hit are left out; they make up all but 19% or so of the library. Unless noted, the call rests on the fitted dose curve; in most records, active means well fitted curve in the direction sought with a large enough effect; inconclusive means small, poorly fitted or top-dose-only effect, or another doubt; inactive means no such curve, though single readings can be large; an effect the other way counts as inactive or inconclusive.

SMILES	HepG2 tox	TDP1 inh	TGFb inhibitor	TDP1 cell CPT	TDP1 cell noCPT	IL-1B inflam inh
Cc1cccc(NC(=O)C2CCN(c3ncnc4c3nc3n4CCCCC3)CC2)n1	1.7%	0.3%	-12.0%	?	-28.7%	52.4
COc1cccc(OCc2cc(/C=N/NC(=O)c3ccn[nH]3)ccc2OC)c1	-34.5%	3.4%	0.0%	?	25.9µM*	33.9
N#Cc1nc(COc2ccc(Cl)cc2)oc1N1CCCCCC1	-1.9%	9.8%	0.1%	-9.4%	-25.3%	-58.5*
O=C1c2ccc(-c3ccc(F)cc3OCc3ccccc3)cc2S(=O)(=O)c2cccc(C(=O)N3CCCC3)c21	-0.9%	4.7%	-19.3%	13µM*	14.6µM*	14.3
CCCn1c(SCC(=O)NC2CCCCC2)nnc1-c1ccncc1	-18.9%	2.0%	-6.3%	29.1µM*	-78.0%	30.0
COC(=O)CCC(=O)Nc1sc2c(c1C#N)CCCC2	0.1%	4.9%	-6.9%	4.61µM*	4.61µM*	10.8
C[C@H]1C[C@H]2[C@@H]3CCC4=CC(=O)C=C[C@]4(C)[C@H]3C(=O)C[C@]2(C)[C@@]1(O)C(=O)CO	/	/	/	-11.5%	-25.1%	/
CN(C)Cc1csc(NC(=O)Nc2ccccc2Cc2ccccc2)n1	-6.2%	/	4.3%	?	?	-17.2
COc1cc(/C=C/C(C)=NNc2ccccc2)ccc1O	-23.3%	/	-6.7%	3.66µM*	4.11µM*	-93.5*
COc1cc(/C=N/O)cc(Br)c1OC	2.4%	0.0%	-7.0%	-23.0%	-22.1%	0.2
C[C@H](CO)N1C[C@H](C)[C@@H](CN(C)Cc2cccc(C(F)(F)F)c2)OCc2cnnn2CCCC1=O	-21.3%	/	-9.6%	?	?	-3.5
Cc1ccc(-n2cc(S(=O)(=O)c3ccc(C)cc3)[nH]c2=O)cc1	3.16µM*	8.2%	?	-9.4%	-8.8%	4.5
COc1cccc2c1cc1c(=O)n(CC(=O)O)nc(C)n12	-0.8%	-1.0%	?	6.5%	0.8%	/
OCC1(Cc2ccc(F)cc2)CCCN(CCCC(F)(F)F)C1 (centres undefined)	-22.1%	/	-12.0%	-19.3%	-2.8%	0.0
COc1ccccc1CNS(=O)(=O)c1ccc(-c2cc(C(F)(F)F)on2)s1	-37.3%	7.9%	?	23.1µM*	20.6µM*	/
C[C@H]1CCCCO[C@H](CN(C)C(=O)C2CCCCC2)[C@@H](C)CN([C@@H](C)CO)C(=O)c2cc(NC(=O)NC3CCCCC3)ccc2O1	-21.3%	/	-2.5%	20.6µM*	20.6µM*	-25.2
CCSc1nnc(NC(=O)C2CCCN(C(=O)c3ccc(Cl)cc3)C2)s1 (centres undefined)	-16.6%	/	-9.7%	6.51µM*	5.17µM*	19.0
CC(C)(C)C1(O)CC(C(F)(F)F)=NN1C(=O)CCc1ccccc1 (centres undefined)	-19.3%	-2.5%	-13.3%	-18.1%	-19.1%	0.0
CSc1nc2c(=S)[nH]c(=S)[nH]c2s1	-6.8%	/	-2.1%	?	-29.3%	18.1
COCCN(C)C(=O)c1cnn(-c2nccc(-c3cc(OC)ccc3OC)n2)c1C	/	/	/	-0.3%[9.04 µM]	-17.3%	/
Cc1cc(NC2=CC(=O)C(=O)c3ccccc32)no1	-91.0%	/	?	6.51µM*	11.6µM*	-100.7*
COc1ccc(C2CC(c3cccs3)=NN2C(=O)c2ccccc2)cc1OC (centres undefined)	-17.2%	/	14.5%	0.7%	-22.4%	-22.8
CC(=O)N1CCOc2ccc(S(=O)(=O)Nc3ccc(C)cn3)cc21	-0.4%	3.9%	-2.2%	-7.8%	23.5%	21.7
CCn1cc(C(=O)NCC(C)C)c(=O)c2cc(F)c(N3CCN(C)CC3)cc21	38.5%	0.0%	33.5%	4.4%	9.6%	-21.1
CC1=CCC2C(=O)N(c3nc4ccccc4n3C)C(=O)C2C1 (centres undefined)	-3.1%	39.8µM*	-1.3%	-2.1%	-6.7%	12.1
SMILES	HepG2 tox	TDP1 inh	TGFb inhibitor	TDP1 cell CPT	TDP1 cell noCPT	IL-1B inflam inh
O=C(CCS(=O)(=O)c1cc2c3c(c1)CCN3C(=O)CC2)Nc1cccc(Br)c1	-0.1%	7.9%	3.2%	-23.6%	?	/
CCCN1C(=O)S/C(=C/c2ccc(N3CCOCC3)o2)C1=O	-98.8%	5.6%	-7.8%	25.9µM*	16.4µM*	-91.2*
COc1cccc(CNC(=O)CCC2CCCN(C(=O)CCC(F)(F)F)C2)c1 (centres undefined)	-23.8%	6.1%	1.0%	-17.7%	-26.5%	-3.9
CSc1cccc(CN2CCC(Oc3ccc(C(=O)N4CCCCC4)cc3)CC2)c1	-13.8%	7.7%	0.0%	?	-25.3%	-87.9*
O=C1CN(C(=O)CSc2nc3cc(Cl)ccc3c(=O)n2Cc2ccccc2)c2ccccc2N1	-18.3%	3.2%	8.6%	?	?	-71.7*
CCCCCCn1cc(C(=O)O)c(=O)c2cc(F)c(N3CCN(C)CC3)cc21	18.4%	/	-9.0%	16.4µM*	18.4µM*	11.3
COc1ccc(/C=C/c2ccc3ccccc3n2)cc1OC	-19.2%	/	-1.5%	?	12.6µM*	/
Cc1cccn2c(=O)c3cc(C#N)c(=NC(=O)c4cccs4)n(CCCOC(C)C)c3nc12	17.2%	1.3%	15.5%	?	18.4µM*	-15.5
CN1CCN(c2ccc(NC(=O)CSc3nnnn3-c3ccccc3F)cc2)CC1	-8.6%	1.7%	1.1%	?	-22.5%	-6.6
Cc1nn(-c2ccccc2)c2c1C1(C(=O)N(C(C)C)c3ccccc31)C(C#N)=C(N)O2 (centres undefined)	-3.2%	4.8%	7.9%	9.2µM*	16.4µM*	1.1
Nc1c(N(CCC2=CCCCC2)C(=O)COc2ccc(F)cc2)c(=O)[nH]c(=O)n1Cc1ccccc1	8.91µM*	2.1%	7.94µM*	?	?	?
C[C@]12CCC3c4ccc(O)cc4CCC3C1CC/C2=N\N (some centres undefined)	-33.1%	/	-2.1%	-25.6%	?	7.4
CC(C)[C@@H](CC(=O)N[C@@H]1CCNC[C@H]1C(=O)N[C@H](CC(=O)N[C@@H](CCC(=O)O)CC(=O)O)Cc1c[nH]c2ccccc12)NC(=O)C[C@H](CO)NC(=O)[C@@H]1CCCC[C@H]1N	/	1.2%	/	/	/	/
O=C(NCCCN1CCOCC1)c1ccc2c(c1)N(Cc1cccc(Cl)c1)C(=O)CS2	-5.6%	2.2%	0.1%	?	16.4µM*	-7.6
Cc1ccc(-n2ncc3c(N4CCN(c5ccccc5)CC4)ncnc32)c(C)c1	-38.9%	9.8%	-6.1%	5.8µM*	4.61µM*	-69.2*
COc1ccccc1CN1CCC2(CC1)c1ccccc1[C@@H](NC(=O)c1ccco1)[C@@H]2OC	/	/	/	-16.9%[9.04 µM]	-23.6%	/
